From publication PMC4336329 (PLoS ONE, 2015)
The whole screen tested about 310,000 compounds, of which about 14,000 (4.5%) showed an effect of 50% or more. The effect is printed as a negative number. Many of the other results were omitted from the sample, so strong results are more common in it than they were.

molecular target: human ether-à-go-go-related gene (hERG) potassium channel (human, UniProt Q12809); assay: primary screen, population patch clamp on CHO cells stably expressing hERG; higher = less effect of the substance
Sequence (Q12809 whole entry, looked up): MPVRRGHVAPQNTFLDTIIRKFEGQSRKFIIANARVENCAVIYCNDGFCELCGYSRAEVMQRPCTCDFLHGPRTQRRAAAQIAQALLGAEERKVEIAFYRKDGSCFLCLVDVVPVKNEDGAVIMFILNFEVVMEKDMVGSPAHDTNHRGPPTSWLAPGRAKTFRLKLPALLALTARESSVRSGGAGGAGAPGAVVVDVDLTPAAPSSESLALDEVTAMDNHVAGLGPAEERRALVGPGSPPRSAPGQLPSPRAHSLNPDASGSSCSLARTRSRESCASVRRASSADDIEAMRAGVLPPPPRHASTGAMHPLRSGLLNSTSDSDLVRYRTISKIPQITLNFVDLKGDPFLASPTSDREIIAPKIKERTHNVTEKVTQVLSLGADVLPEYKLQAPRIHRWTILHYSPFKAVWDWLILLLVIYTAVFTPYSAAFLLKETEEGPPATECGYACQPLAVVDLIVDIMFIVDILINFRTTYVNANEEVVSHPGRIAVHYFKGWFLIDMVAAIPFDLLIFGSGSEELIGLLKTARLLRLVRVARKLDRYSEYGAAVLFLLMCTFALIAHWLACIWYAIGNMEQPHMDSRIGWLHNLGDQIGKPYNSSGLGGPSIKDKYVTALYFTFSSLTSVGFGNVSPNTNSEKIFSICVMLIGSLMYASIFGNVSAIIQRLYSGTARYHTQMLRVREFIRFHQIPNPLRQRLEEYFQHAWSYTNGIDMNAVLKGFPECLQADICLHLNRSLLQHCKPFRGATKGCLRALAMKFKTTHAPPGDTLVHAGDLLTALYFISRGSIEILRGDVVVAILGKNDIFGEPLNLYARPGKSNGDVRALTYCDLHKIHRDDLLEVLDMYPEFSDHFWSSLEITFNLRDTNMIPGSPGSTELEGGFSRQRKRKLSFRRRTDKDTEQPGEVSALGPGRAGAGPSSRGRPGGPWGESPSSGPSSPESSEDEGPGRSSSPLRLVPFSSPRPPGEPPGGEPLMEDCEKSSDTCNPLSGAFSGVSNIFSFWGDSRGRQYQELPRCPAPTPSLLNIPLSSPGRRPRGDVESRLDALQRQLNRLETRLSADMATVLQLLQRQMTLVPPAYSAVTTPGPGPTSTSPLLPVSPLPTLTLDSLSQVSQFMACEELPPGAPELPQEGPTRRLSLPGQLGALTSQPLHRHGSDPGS
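Note: peak tail current of the secondary pulse compared with the same well before compound.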

Row | SMILES | hERG current change (%, negative = inhibition) at 10uM
1 | COc1cccc(C(=O)N/N=C/c2ccc(OC3CSC3)cc2)c1 | 5.4%
2 | CCOc1ccc(S(=O)(=O)n2ccnc2C)cc1 | 14.5%
3 | CCOCCCn1c(SCC(=O)Nc2cccc(OC)c2)nc2ccccc2c1=O | -58.4%
4 | O=C(CSc1nnc(-c2ccco2)o1)NC1CC2CCC1C2 (centres unmarked) | -2.05%
5 | Cc1ccccc1-c1nc(CN2CCC(C(=O)NCc3ccco3)CC2)c(C)o1 | -73.6%
6 | O=c1[nH]c(=S)[nH]c(O)c1N=Nc1cccc(S(=O)(=O)N2CCOCC2)c1 | 9.03%
7 | c1ccc2nc3c(nc2c1)[nH]c1ccccc13 | -15%
8 | CCOC(=O)c1c(C)[nH]c(C)c1S(=O)(=O)N1CCCCC1 | 15.9%
9 | C=CCN(CC=C)CC(O)CN(c1cc([N+](=O)[O-])ccc1OC)S(=O)(=O)c1ccccc1 (centres unmarked) | -10.7%
10 | CCOC(=O)c1ccc(CNC(=O)CCC(=O)O)cc1 | 4.15%
11 | COc1cc(OC)c(OC)cc1CCC(C)NC(=O)Cc1ccccc1 (centres unmarked) | 5.68%
12 | Cc1cccc(CSc2nc3ccncc3n2CC(=O)Nc2cc(C)cc(C)c2)c1 | 9.09%
13 | Cc1cccc(OCC(=O)NNC(=O)c2ccc([N+](=O)[O-])cc2)c1 | 1.5%
14 | COc1ccccc1/C=C/C1=NC(=C\C=C/c2ccccc2)/C(=O)O1 | 3.98%
15 | O=C1CC(N2CCOCC2)=NN1c1ccc([N+](=O)[O-])cc1 | -8.54%
16 | COC(=O)C1=C(C(=O)OC)[C@@H]2N(Cc3ccccc3)c3ccccc3[C@@]23C[C@@H](CO)N(C(=O)NC2CCCC2)C3=N1 | -9.18%
17 | CCCC1S/C(=N/N=C/c2ccc(C)cc2)N(Cc2ccc(OC)cc2)C1=O (centres unmarked) | 9.81%
18 | Cc1ccc(-n2[nH]c(C)c(C=Nc3cc(C)ccn3)c2=O)cc1 | -1.12%
19 | O=C(c1ccc(Cl)c([N+](=O)[O-])c1)N1CCN(S(=O)(=O)c2ccc(Cl)cc2)CC1 | -11.3%
20 | CCC(=O)Nc1ccc(N2CCN(CC)CC2)c(Cl)c1 | -3.56%
21 | O=C(COc1ccccc1Cl)NNC(=O)c1ccc(-n2cncn2)c([N+](=O)[O-])c1 | 10.9%
22 | Cl.O=C(CCN1CCCCC1)Nc1cccc(Cl)c1 | -35.9%
23 | CCN1CCN(c2oc(-c3ccco3)nc2C#N)CC1 | -24.1%
24 | CC(O)CNc1nc2c(c(=O)n(Cc3ccc(Br)cc3)c(=O)n2C)n1C (centres unmarked) | -12.6%
25 | CCc1nc(N2CCN(C(=O)c3ccco3)CC2)c(C#N)c2c1COC(C)(C)C2 | -52.1%
26 | CN(C)CCCN(C(=O)COc1ccccc1)c1nc2c(Cl)cccc2s1.Cl | -66.9%
27 | COc1ccc(NC2=CC(=O)CC(C)(C)C2)cc1 | 7.6%

Row | SMILES | hERG current change (%, negative = inhibition) at 10uM
28 | OCc1nc2ccccc2n1CCCCOc1ccccc1 | 0.828%
29 | Cc1ncc(CN2CCC(C(=O)Nc3ccc(-n4cccn4)cc3)CC2)s1 | -21.2%
30 | CC1CCN(S(=O)(=O)c2cn(CC(=O)N3CCN(c4cccc(C(F)(F)F)c4)CC3)cn2)CC1 | -54%
31 | CCn1c(SCC(=O)NNC(=O)c2ccc(C)cc2)nnc1-c1ccncc1 | -0.879%
32 | CCCCN(CCCC)CC(O)COc1ccccc1C(=O)Nc1ccccc1 (centres unmarked) | -98.7%
33 | O=C(c1ccc(C(F)(F)F)cc1)C1CCCN(Cc2ccc(CO)o2)C1 (centres unmarked) | -24.6%
34 | O=C(N/C(=C\c1ccccc1)C(=O)N1CCOCC1)c1ccc(Br)o1 | 3.18%
35 | COc1cccc(-n2c(SCC(=O)NCCc3ccccc3)nnc2-c2ccoc2C)c1 | -76.8%
36 | O=C(CSc1ccc2c(c1)OCCO2)NCCc1ccc(Cl)cc1Cl | -8.94%
37 | COc1ccc(NC(=O)CCOc2ccc(C)cc2)cc1S(=O)(=O)N1CCOCC1 | -34.9%
38 | O=C(Nc1cccc(-c2cn3ccccc3n2)c1)c1cccc(Cl)c1 | 4.75%
39 | Oc1c(C(c2ccco2)N2CCC3(CC2)OCCO3)sc2ncnn12 (centres unmarked) | 1.38%
40 | O=C1C(=O)N(CCN2CCOCC2)C(c2ccncc2)/C1=C(/O)c1ccc2c(c1)OCO2 (centres unmarked) | 8.87%
41 | COc1ccc(NC(=O)Cc2nnc(SCC(=O)NC3CCCC3)n2C)cc1 | 15.3%
42 | Cc1cccc(N2CCN(C(=O)c3ccc(-n4cncn4)c([N+](=O)[O-])c3)CC2)c1C | -58.9%
43 | O=C(CN(Cc1ccco1)C(=O)c1ccc(F)cc1F)Nc1ccccc1C(F)(F)F | -21.5%
44 | Br.Clc1ccc2nc(CN3CCCCC3)cn2c1 | -32.7%
45 | CCN1CCN(C(CNS(=O)(=O)c2ccc(Cl)cc2)c2cccnc2)CC1 (centres unmarked) | -74.2%
46 | COc1cccc(CN(C)C(=O)c2cc(COc3ccc4ncccc4c3)on2)c1 | -14.8%
47 | O=C(c1ccc(Cl)cc1Cl)N1CCC(C(=O)N2CCOCC2)CC1 | 9.99%
48 | O=C(Nc1ccc(Oc2cccnc2)cc1)C1CCN(Cc2cccc(Cl)c2)CC1 | -52.8%
49 | CCOc1ccc(NC(=S)N(CCc2ccncc2)C(C)C)cc1 | -50.6%
50 | COc1ccccc1CN(CC(=O)NCc1ccc2c(c1)OCO2)C(=O)c1ccc2c(c1)OCCO2 | -28.4%
51 | CC(C)(C)c1ccc(C(=O)NCC(=O)OCc2ccc([N+](=O)[O-])cc2)cc1 | -7.46%
52 | CC(=O)N(CC(=O)O)c1ccccc1 | 10.5%
53 | CC(C)CC(=O)N/N=C/c1c(N)n(C)c(=O)n(C)c1=O | 21.7%
